From PubChem BioAssay AID1159580 (chemical genetic matrix, 2015)
“And” between values parts separate entries of the source, which are not always exact repeats. Equal entries are not always repeated. Out of some 5,500 compounds screened, about 2,000 (36%) were called active. Roughly 18% stayed inconclusive and do not appear here. Cut-off read from the data, not from the text of the source: active = normalized growth mostly below about 0.91 (no sharp cut-off); inconclusive = no clear call, values can overlap the other calls; inactive = mostly above about 0.92. This is one part of the list. The source holds several records for some structures; these can differ, active in one and inactive in another.

Assay: chemical genetic growth profiling, strain panel (AID 1159580);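 note: tested at 20 µM; growth read once vehicle control cultures reached saturation at 30 °C; 1 = growth at the plate median or of vehicle wells; lower values mean less growth of the strain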
Settings: growth OD

Measured: normalized growth

Oc1ccc(O)cc1
active: S. cerevisiae deletion strains, locus YBR021W, strain FUR4, stronger effect = lower value 0.688 | S. cerevisiae deletion strains, locus YGR229C, strain SMI1, stronger effect = lower value 0.637 | S. cerevisiae deletion strains, locus YGR252W, strain gcn5, stronger effect = lower value 0.765 | S. cerevisiae deletion strains, locus YNL307C, strain MCK1, stronger effect = lower value 0.794
0.989 (inactive) and 0.9 (active): S. cerevisiae deletion strains, locus YAL013W, strain DEP1, stronger effect = lower value
inactive: S. cerevisiae deletion strains, locus YAL040C, strain CLN3, stronger effect = lower value 1.1 | S. cerevisiae deletion strains, locus YBR229C, strain ROT2, stronger effect = lower value 1.02 | S. cerevisiae deletion strains, locus YCL029C, strain bik1, stronger effect = lower value 1.04 | S. cerevisiae deletion strains, locus YCL061C, strain MRC1 (second series), stronger effect = lower value 0.978 | S. cerevisiae deletion strains, locus YDL035C, strain GPR1, stronger effect = lower value 0.9 | S. cerevisiae deletion strains, locus YDL074C, strain BRE1, stronger effect = lower value 0.96 | S. cerevisiae deletion strains, locus YDL101C, strain DUN1, stronger effect = lower value 1.02 | S. cerevisiae deletion strains, locus YDL134C, strain PPH21, stronger effect = lower value 0.987 | S. cerevisiae deletion strains, locus YDL185W, strain tfp1, stronger effect = lower value 1.01 | S. cerevisiae deletion strains, locus YDL192W, strain arf1, stronger effect = lower value 1.02 | S. cerevisiae deletion strains, locus YDR101C, strain arx1, stronger effect = lower value 1.03 | S. cerevisiae deletion strains, locus YDR150W, strain NUM1, stronger effect = lower value 1.01 and 0.953 | S. cerevisiae deletion strains, locus YDR162C, strain NBP2, stronger effect = lower value 0.987 | S. cerevisiae deletion strains, locus YDR318W, strain mcm21, stronger effect = lower value 1 | S. cerevisiae deletion strains, locus YDR363W, strain ESC2, stronger effect = lower value 0.997 | S. cerevisiae deletion strains, locus YDR388W, stronger effect = lower value 0.999 | S. cerevisiae deletion strains, locus YDR502C, strain sam2, stronger effect = lower value 1.02 | S. cerevisiae deletion strains, locus YEL061C, strain CIN8, stronger effect = lower value 1.02 | S. cerevisiae deletion strains, locus YER002W, strain NOP16, stronger effect = lower value 1 | S. cerevisiae deletion strains, locus YER110C, stronger effect = lower value 1.04 | S. cerevisiae deletion strains, locus YER155C, strain BEM2, stronger effect = lower value 1.02 | S. cerevisiae deletion strains, locus YER167W, strain BCK2, stronger effect = lower value 0.926 | S. cerevisiae deletion strains, locus YGL078C, strain dbp3, stronger effect = lower value 1.03 | S. cerevisiae deletion strains, locus YGL086W, strain mad1, stronger effect = lower value 0.985 | S. cerevisiae deletion strains, locus YGL248W, strain PDE1, stronger effect = lower value 0.975 | S. cerevisiae deletion strains, locus YGR078C, strain PAC10, stronger effect = lower value 0.858 and 1.01 | S. cerevisiae deletion strains, locus YGR135W, strain pre9, stronger effect = lower value 0.964 | S. cerevisiae deletion strains, locus YHR030C, strain SLT2, stronger effect = lower value 1 and 1.03 | S. cerevisiae deletion strains, locus YHR079C, strain IRE1 (second series), stronger effect = lower value 1 | S. cerevisiae deletion strains, locus YHR079C, strain IRE1, stronger effect = lower value 1.05 | S. cerevisiae deletion strains, locus YHR094C, strain hxt1, stronger effect = lower value 1.01 | S. cerevisiae deletion strains, locus YHR129C, strain ARP1, stronger effect = lower value 1.01 | S. cerevisiae deletion strains, locus YHR200W, strain rpn10, stronger effect = lower value 1 | S. cerevisiae deletion strains, locus YIL066C, strain RNR3, stronger effect = lower value 0.993 | S. cerevisiae deletion strains, locus YIL073C, strain SPO22, stronger effect = lower value 0.82 | S. cerevisiae deletion strains, locus YIL125W, strain kgd1, stronger effect = lower value 1.03 | S. cerevisiae deletion strains, locus YIR030C, strain dcg1, stronger effect = lower value 1.06 | S. cerevisiae deletion strains, locus YJL095W, strain BCK1, stronger effect = lower value 0.968 and 1.01 | S. cerevisiae deletion strains, locus YJL134W, strain LCB3, stronger effect = lower value 1.02 | S. cerevisiae deletion strains, locus YJL168C, strain set2, stronger effect = lower value 1.02 | S. cerevisiae deletion strains, locus YJL187C, strain SWE1 (second series), stronger effect = lower value 1.01 | S. cerevisiae deletion strains, locus YJR043C, strain POL32, stronger effect = lower value 0.86 | S. cerevisiae deletion strains, locus YJR066W, strain TOR1, stronger effect = lower value 1.02 | S. cerevisiae deletion strains, locus YJR075W, strain HOC1, stronger effect = lower value 0.951 | S. cerevisiae deletion strains, locus YKL009W, strain mrt4, stronger effect = lower value 1.03 | S. cerevisiae deletion strains, locus YKL068W, stronger effect = lower value 1.01 | S. cerevisiae deletion strains, locus YKL085W, strain MDH1 (second series), stronger effect = lower value 1.02 | S. cerevisiae deletion strains, locus YKL085W, strain MDH1, stronger effect = lower value 1.02 | S. cerevisiae deletion strains, locus YKL190W, strain CNB1, stronger effect = lower value 1 | S. cerevisiae deletion strains, locus YKR001C, strain vps1, stronger effect = lower value 0.927 | S. cerevisiae deletion strains, locus YLR039C, strain RIC1, stronger effect = lower value 0.904 | S. cerevisiae deletion strains, locus YLR058C, strain SHM2, stronger effect = lower value 1.01 | S. cerevisiae deletion strains, locus YLR102C, strain apc9, stronger effect = lower value 1.03 | S. cerevisiae deletion strains, locus YLR113W, strain HOG1, stronger effect = lower value 1.04 | S. cerevisiae deletion strains, locus YLR262C, strain YPT6, stronger effect = lower value 0.843 | S. cerevisiae deletion strains, locus YLR268W, strain sec22, stronger effect = lower value 0.98 | S. cerevisiae deletion strains, locus YLR330W, strain CHS5, stronger effect = lower value 1.01 | S. cerevisiae deletion strains, locus YLR342W, strain FKS1 (second series), stronger effect = lower value 0.801 | S. cerevisiae deletion strains, locus YLR371W, strain rom2, stronger effect = lower value 1.03 | S. cerevisiae deletion strains, locus YLR418C, strain cdc73, stronger effect = lower value 0.845 | S. cerevisiae deletion strains, locus YML016C, strain PPZ1, stronger effect = lower value 1.01 | S. cerevisiae deletion strains, locus YML032C, strain rad52, stronger effect = lower value 0.937 | S. cerevisiae deletion strains, locus YML124C, strain tub3, stronger effect = lower value 1.03 | S. cerevisiae deletion strains, locus YMR078C, strain ctf18, stronger effect = lower value 1.04 | S. cerevisiae deletion strains, locus YMR223W, strain ubp8, stronger effect = lower value 0.996 | S. cerevisiae deletion strains, locus YMR263W, strain SAP30, stronger effect = lower value 0.989 | S. cerevisiae deletion strains, locus YMR307W, strain GAS1, stronger effect = lower value 0.716 and 0.967 | S. cerevisiae deletion strains, locus YNL067W, strain RPL9B, stronger effect = lower value 0.933 | S. cerevisiae deletion strains, locus YNL128W, strain TEP1, stronger effect = lower value 1.02 | S. cerevisiae deletion strains, locus YNL153C, strain GIM3, stronger effect = lower value 0.995 | S. cerevisiae deletion strains, locus YNL175C, strain NOP13, stronger effect = lower value 1 | S. cerevisiae deletion strains, locus YNL183C, strain NPR1, stronger effect = lower value 1.03 | S. cerevisiae deletion strains, locus YNL197C, strain WHI3, stronger effect = lower value 1.01 | S. cerevisiae deletion strains, locus YNL224C, strain SQS1, stronger effect = lower value 1.02 | S. cerevisiae deletion strains, locus YNL233W, strain BNI4, stronger effect = lower value 0.985 | S. cerevisiae deletion strains, locus YNL250W, strain rad50, stronger effect = lower value 1.03 | S. cerevisiae deletion strains, locus YNL271C, strain bni1, stronger effect = lower value 1.05 | S. cerevisiae deletion strains, locus YNL298W, strain CLA4, stronger effect = lower value 1.04 | S. cerevisiae deletion strains, locus YNL322C, strain KRE1, stronger effect = lower value 1.02 | S. cerevisiae deletion strains, locus YNR052C, strain pop2, stronger effect = lower value 1.04 | S. cerevisiae deletion strains, locus YOL006C, strain TOP1, stronger effect = lower value 0.636 | S. cerevisiae deletion strains, locus YOL012C, strain htz1 0.667 | S. cerevisiae deletion strains, locus YOL147C, strain pex11, stronger effect = lower value 1.03 | S. cerevisiae deletion strains, locus YOR061W, strain CKA2, stronger effect = lower value 1.01 | S. cerevisiae deletion strains, locus YOR069W, strain VPS5, stronger effect = lower value 1.01 | S. cerevisiae deletion strains, locus YOR083W, strain WHI5 (second series), stronger effect = lower value 0.893 | S. cerevisiae deletion strains, locus YOR136W, strain idh2, stronger effect = lower value 1.03 | S. cerevisiae deletion strains, locus YOR144C, strain elg1, stronger effect = lower value 1.02 | S. cerevisiae deletion strains, locus YOR184W, strain ser1, stronger effect = lower value 0.979 | S. cerevisiae deletion strains, locus YOR231W, strain MKK1, stronger effect = lower value 1.06 | S. cerevisiae deletion strains, locus YOR316C, strain cot1, stronger effect = lower value 1.03 | S. cerevisiae deletion strains, locus YPL055C, strain LGE1, stronger effect = lower value 0.851 | S. cerevisiae deletion strains, locus YPL241C, strain CIN2, stronger effect = lower value 1.01 and 1 | S. cerevisiae deletion strains, locus YPL256C, strain CLN2, stronger effect = lower value 1.08 | S. cerevisiae deletion strains, locus YPR119W, strain clb2, stronger effect = lower value 1.04 | S. cerevisiae deletion strains, locus YPR141C, strain kar3, stronger effect = lower value 1.03 | S. cerevisiae deletion strains, locus YPR163C, strain tif3, stronger effect = lower value 1 | S. cerevisiae deletion strains, locus YPR167C, strain met16, stronger effect = lower value 1.02 | S. cerevisiae deletion strains, strain wtn01, stronger effect = lower value 0.999 | S. cerevisiae strains, strain wild type, stronger effect = lower value 1.01
